The supplement of paper PMC7411054
Structures can show the parent of a compound that is named as a salt.

Legend:
Details in all cases: treatment time: 24 h
A549-ACTB-RAB5A [1] = experiment: lowest phenotypically active concentration; higher = less potent
Method in brief: (§1)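 Live-cell features were measured per well and normalised to solvent control wells after fifteen gene-edited A549, HepG2 and WPMY1 reporter lines had been treated for 24 h at 0.3, 1, 3 or 9 µM in four wells each. A condition was deviating when ≥3 of 4 wells sat beyond the 95th percentile of control Euclidean distances. It was reproducible when the median replicate Pearson correlation exceeded the 95th percentile of non-replicates. Phenotypic activity demanded both.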

A549-ACTB-RAB5A [2] = experiment: phenotypically active (imaging signature differs from DMSO and reproducible) at any of 0.3-9 uM (binary (1 = active, 0 = inactive)); higher = active
Method in brief: as §1

A549-CANX-COX4 [3] = experiment: as above
Method in brief: as §1

A549-GM130-SQSTM1 [4] = experiment: as above
Method in brief: as §1

A549-TP53BP1-CLTA [5] = experiment: as above
Method in brief: as §1

A549-TUBA1B-RELA [6] = experiment: as above
Method in brief: as §1

HepG2-ACTB-RAB5A = experiment: as above
Method in brief: as §1

HepG2-CANX-COX4 = experiment: as above
Method in brief: as §1

HepG2-GM130-SQSTM1 = experiment: as above
Method in brief: as §1

HepG2-TP53BP1-CLTA = experiment: as above
Method in brief: as §1

HepG2-TUBA1B-RELA = experiment: as above
Method in brief: as §1

WPMY1-ACTB-RAB5A = experiment: as above
Method in brief: as §1

WPMY1-CANX-COX4 = experiment: as above
Method in brief: as §1

WPMY1-GM130-SQSTM1 = experiment: as above
Method in brief: as §1

WPMY1-TP53BP1-CLTA = experiment: as above
Method in brief: as §1

WPMY1-TUBA1B-RELA = experiment: as above
Method in brief: as §1

A549-CANX-COX4 [7] = experiment: lowest phenotypically active concentration; higher = less potent
Method in brief: as §1

A549-GM130-SQSTM1 [8] = experiment: as above
Method in brief: as §1

A549-TP53BP1-CLTA [9] = experiment: as above
Method in brief: as §1

A549-TUBA1B-RELA [10] = experiment: as above
Method in brief: as §1

Structure (SMILES) | lowest phenotypically active concentration (A549-ACTB-RAB5A [1]) | phenotypically active (A549-ACTB-RAB5A [2]) | phenotypically active (A549-CANX-COX4 [3]) | phenotypically active (A549-GM130-SQSTM1 [4]) | phenotypically active (A549-TP53BP1-CLTA [5]) | phenotypically active (A549-TUBA1B-RELA [6]) | phenotypically active (HepG2-ACTB-RAB5A) | phenotypically active (HepG2-CANX-COX4) | phenotypically active (HepG2-GM130-SQSTM1) | phenotypically active (HepG2-TP53BP1-CLTA) | phenotypically active (HepG2-TUBA1B-RELA) | phenotypically active (WPMY1-ACTB-RAB5A) | phenotypically active (WPMY1-CANX-COX4) | phenotypically active (WPMY1-GM130-SQSTM1) | phenotypically active (WPMY1-TP53BP1-CLTA) | phenotypically active (WPMY1-TUBA1B-RELA) | lowest phenotypically active concentration (A549-CANX-COX4 [7]) | lowest phenotypically active concentration (A549-GM130-SQSTM1 [8]) | lowest phenotypically active concentration (A549-TP53BP1-CLTA [9]) | lowest phenotypically active concentration (A549-TUBA1B-RELA [10])
NC(=O)c1ccc(N(C(N)=O)c2c(F)cccc2F)nc1-c1ccc(F)cc1F | 9 µM | 1 (active) | 0 (inactive) | 0 (inactive) | 0 (inactive) | 0 (inactive) | 0 (inactive) | 0 (inactive) | 0 (inactive) | 0 (inactive) | 0 (inactive) | 0 (inactive) | 0 (inactive) | 0 (inactive) | 0 (inactive) | 0 (inactive) |  |  |  | 
C#Cc1cccc(Nc2ncnc3cc(OCCOC)c(OCCOC)cc23)c1 [erlotinib] | ≤ 0.3 µM | 1 (active) | 1 (active) | 1 (active) | 1 (active) | 1 (active) | 1 (active) | 1 (active) | 1 (active) | 1 (active) | 1 (active) | 0 (inactive) | 0 (inactive) | 0 (inactive) | 0 (inactive) | 0 (inactive) | 3 µM | 3 µM | 1 µM | 1 µM
CN(C)CCCSc1ccccc1NC(=O)/C=C/c1ccccc1 [Cinanserin hydrochloride] |  | 0 (inactive) | 0 (inactive) | 0 (inactive) | 0 (inactive) | 0 (inactive) | 0 (inactive) | 0 (inactive) | 0 (inactive) | 0 (inactive) | 0 (inactive) | 0 (inactive) | 0 (inactive) | 0 (inactive) | 0 (inactive) | 0 (inactive) |  |  |  | 
C[C@]12CCC(=O)C=C1CC[C@@H]1[C@@H]2[C@@H](O)C[C@@]2(C)[C@H]1CC[C@]2(O)C(=O)CO [hydrocortisone] | ≤ 0.3 µM | 1 (active) | 1 (active) | 1 (active) | 1 (active) | 1 (active) | 0 (inactive) | 0 (inactive) | 0 (inactive) | 0 (inactive) | 0 (inactive) | 0 (inactive) | 0 (inactive) | 0 (inactive) | 0 (inactive) | 0 (inactive) | ≤ 0.3 µM | ≤ 0.3 µM | ≤ 0.3 µM | ≤ 0.3 µM
C[C@H]1[C@H](C)CC[C@]2(C(=O)O[C@@H]3O[C@H](CO[C@@H]4O[C@H](CO)[C@@H](O[C@@H]5O[C@@H](C)[C@H](O)[C@@H](O)[C@H]5O)[C@H](O)[C@H]4O)[C@@H](O)[C@H](O)[C@H]3O)CC[C@]3(C)C(=CC[C@@H]4[C@@]5(C)C[C@@H](O)[C@H](O)[C@@](C)(CO)[C@@H]5CC[C@]43C)[C@H]12 [Asiaticoside] |  | 0 (inactive) | 0 (inactive) | 0 (inactive) | 0 (inactive) | 0 (inactive) | 0 (inactive) | 0 (inactive) | 0 (inactive) | 0 (inactive) | 0 (inactive) | 0 (inactive) | 0 (inactive) | 0 (inactive) | 0 (inactive) | 0 (inactive) |  |  |  | 
COc1ccc(C2(CNC(=O)c3ccc(NC(=O)c4ccco4)cc3)CCOCC2)cc1 |  | 0 (inactive) | 0 (inactive) | 0 (inactive) | 0 (inactive) | 0 (inactive) | 0 (inactive) | 0 (inactive) | 0 (inactive) | 0 (inactive) | 0 (inactive) | 0 (inactive) | 0 (inactive) | 0 (inactive) | 0 (inactive) | 0 (inactive) |  |  |  | 
C[C@@H]1C[C@H]2[C@@H]3C[C@H](F)C4=CC(=O)C=C[C@]4(C)[C@@]3(F)[C@@H](O)C[C@]2(C)[C@@]1(O)C(=O)COC(=O)C(C)(C)C [flumethasone pivalate] | ≤ 0.3 µM | 1 (active) | 1 (active) | 1 (active) | 1 (active) | 1 (active) | 0 (inactive) | 0 (inactive) | 0 (inactive) | 0 (inactive) | 0 (inactive) | 0 (inactive) | 0 (inactive) | 0 (inactive) | 0 (inactive) | 0 (inactive) | ≤ 0.3 µM | ≤ 0.3 µM | ≤ 0.3 µM | ≤ 0.3 µM
CCC[C@H](N[C@@H](C)C(=O)N1[C@H](C(=O)O)C[C@@H]2CCCC[C@@H]21)C(=O)OCC [perindopril] |  | 0 (inactive) | 0 (inactive) | 0 (inactive) | 0 (inactive) | 0 (inactive) | 0 (inactive) | 0 (inactive) | 0 (inactive) | 0 (inactive) | 0 (inactive) | 0 (inactive) | 0 (inactive) | 0 (inactive) | 0 (inactive) | 0 (inactive) |  |  |  | 
FC(F)(F)c1ccc(/C=C/c2nc(COc3ccc(CCCCn4ccnn4)cc3)co2)cc1 | ≤ 0.3 µM | 1 (active) | 1 (active) | 1 (active) | 1 (active) | 1 (active) | 1 (active) | 1 (active) | 1 (active) | 1 (active) | 1 (active) | 0 (inactive) | 0 (inactive) | 0 (inactive) | 0 (inactive) | 0 (inactive) | ≤ 0.3 µM | ≤ 0.3 µM | ≤ 0.3 µM | ≤ 0.3 µM
O=C1NC(=O)C(c2ccccc2[N+](=O)[O-])=C1Nc1ccc(O)c(Cl)c1 | 9 µM | 1 (active) | 1 (active) | 1 (active) | 1 (active) | 1 (active) | 1 (active) | 1 (active) | 1 (active) | 1 (active) | 1 (active) | 1 (active) | 0 (inactive) | 0 (inactive) | 0 (inactive) | 0 (inactive) | 9 µM | 9 µM | 9 µM | 9 µM
C=CCc1ccc(O)c(-c2ccc(O)c(CC=C)c2)c1 [Honokiol] | 9 µM | 1 (active) | 0 (inactive) | 0 (inactive) | 0 (inactive) | 0 (inactive) | 0 (inactive) | 0 (inactive) | 0 (inactive) | 0 (inactive) | 0 (inactive) | 0 (inactive) | 0 (inactive) | 0 (inactive) | 0 (inactive) | 0 (inactive) |  |  |  | 
O=C(c1ccccc1)c1ccc2n1CCC2C(=O)O (stereo not drawn) [ketorolac] |  | 0 (inactive) | 0 (inactive) | 0 (inactive) | 0 (inactive) | 0 (inactive) | 0 (inactive) | 0 (inactive) | 0 (inactive) | 0 (inactive) | 0 (inactive) | 0 (inactive) | 0 (inactive) | 0 (inactive) | 0 (inactive) | 0 (inactive) |  |  |  | 
CCCC(=O)O[C@]1(C(=O)COC(C)=O)CC[C@H]2[C@@H]3C[C@H](F)C4=CC(=O)C=C[C@]4(C)[C@@]3(F)[C@@H](O)C[C@@]21C [difluprednate] | ≤ 0.3 µM | 1 (active) | 1 (active) | 1 (active) | 1 (active) | 1 (active) | 0 (inactive) | 0 (inactive) | 0 (inactive) | 0 (inactive) | 0 (inactive) | 0 (inactive) | 0 (inactive) | 0 (inactive) | 0 (inactive) | 0 (inactive) | ≤ 0.3 µM | ≤ 0.3 µM | ≤ 0.3 µM | ≤ 0.3 µM
N=C(N)Nc1nc(CSCCC(=N)NS(N)(=O)=O)cs1 [famotidine] |  | 0 (inactive) | 0 (inactive) | 0 (inactive) | 0 (inactive) | 0 (inactive) | 0 (inactive) | 0 (inactive) | 0 (inactive) | 0 (inactive) | 0 (inactive) | 0 (inactive) | 0 (inactive) | 0 (inactive) | 0 (inactive) | 0 (inactive) |  |  |  | 
CCO[C@@H](Cc1ccc(OCCc2ccc(OS(C)(=O)=O)cc2)cc1)C(=O)O [Tesaglitazar] |  | 0 (inactive) | 0 (inactive) | 0 (inactive) | 0 (inactive) | 0 (inactive) | 0 (inactive) | 0 (inactive) | 0 (inactive) | 0 (inactive) | 0 (inactive) | 0 (inactive) | 0 (inactive) | 0 (inactive) | 0 (inactive) | 0 (inactive) |  |  |  | 
O=C(O)c1cc(=O)c(O)c(C(=O)O)o1 [Meconic acid] |  | 0 (inactive) | 0 (inactive) | 0 (inactive) | 0 (inactive) | 0 (inactive) | 0 (inactive) | 0 (inactive) | 0 (inactive) | 0 (inactive) | 0 (inactive) | 0 (inactive) | 0 (inactive) | 0 (inactive) | 0 (inactive) | 0 (inactive) |  |  |  | 
C[C@H]1C[C@@H]2[C@H]([C@@H](O)C[C@@]3(C)[C@H]2CC[C@]3(O)C(=O)CO)[C@@]2(C)C=CC(=O)C=C12 [methylprednisolone] | ≤ 0.3 µM | 1 (active) | 1 (active) | 1 (active) | 1 (active) | 1 (active) | 0 (inactive) | 0 (inactive) | 0 (inactive) | 0 (inactive) | 0 (inactive) | 0 (inactive) | 0 (inactive) | 0 (inactive) | 0 (inactive) | 0 (inactive) | ≤ 0.3 µM | ≤ 0.3 µM | ≤ 0.3 µM | ≤ 0.3 µM
COc1nc(N)nc2c1ncn2[C@@H]1O[C@H](CO)[C@@H](O)[C@@H]1O [Nelarabine] | 9 µM | 1 (active) | 0 (inactive) | 0 (inactive) | 0 (inactive) | 0 (inactive) | 0 (inactive) | 0 (inactive) | 0 (inactive) | 0 (inactive) | 0 (inactive) | 0 (inactive) | 0 (inactive) | 0 (inactive) | 0 (inactive) | 0 (inactive) |  |  |  | 
COc1cc2ncnc(Nc3ccc(O)c(Br)c3)c2cc1OC | 1 µM | 1 (active) | 1 (active) | 1 (active) | 1 (active) | 1 (active) | 1 (active) | 1 (active) | 1 (active) | 1 (active) | 1 (active) | 1 (active) | 1 (active) | 1 (active) | 1 (active) | 0 (inactive) | 3 µM | 3 µM | 1 µM | 3 µM
